A number with no mark means an inactive call. Results filed as inconclusive are left out. Activity calls are given as the source filed them. Calls follow the shape of the dose curve; as a rule, active = well fitted curve in the direction sought with a large enough effect in the repeat runs; inconclusive = weak or mixed curves; inactive = no such curve, though single readings can be large; an effect the other way counts as inactive or inconclusive.
test system: not listed separately; assay: Caspase-3/7 induction in CHO-K1 cells by small molecules, qHTS assay (AID 1346980); details: CHO-K1 caspase-3/7 induction, Caspase-Glo luminescence, 17 h; series mostly up to 92.4 µM; caspase-3/7 activation: at the top concentration; also: nearly all actives have a fitted effect of over 15% in size
How it was run: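 Luminescent Caspase-Glo 3/7 read (30min, room temperature) quantified apoptosis induction. Cells were wild-type CHO-K1, treated with compound for 17hr at 37 C and 5% CO2.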
% is scaled to controls: 0 for no effect and ±100 for the full control effect.

Row | Structure (SMILES) | caspase-3/7 activation
1 | O=C1Nc2ccc([N+](=O)[O-])cc2C1=O | 0.571%
2 | CNCCC(Oc1ccccc1OC)c1ccccc1 (configuration not stated) | 0.856% [at 42.5 µM]
3 | C=C(C)C(=O)OCCOP(=O)(O)O | -0.493%
4 | O=C1N(c2ccccc2)c2ccccc2C1(Cc1ccncc1)Cc1ccncc1 | 2.18% [at 42.5 µM]
5 | CCOc1ccccc1N | -0.323%
6 | CCCCCCCCCCCCOCCOS(=O)(=O)O | -1.06%
7 | O=C(Cl)c1cccc([N+](=O)[O-])c1 | -0.756%
8 | O=C(O)CN(CCN(CC(=O)O)CC(=O)O)CCN(CC(=O)O)CC(=O)O | 5.14% [at 19 µM]
9 | C=O | 2.32%
10 | O=C(O)[C@@H]1CSCN1 | 0.993% [at 42.5 µM]
11 | ClC(Cl)Cl | -0.291%
12 | Cc1cc2c(s1)Nc1ccccc1N=C2N1CCN(C)CC1 | -1.25% [at 42.5 µM]
13 | CCOc1ccc(NS(=O)(=O)c2ccc(N)cc2)nn1 | -1.14% [at 42.5 µM]
14 | Cc1ccsc1C(=CCCN1CCC[C@@H](C(=O)O)C1)c1sccc1C | 1.53% [at 42.5 µM]
15 | CC(C)C[C@H](NC(=O)OCC1c2ccccc2-c2ccccc21)C(=O)O | -0.43%
16 | CCc1cc2cc(OC)c(OC)cc2c(Cc2ccccc2)n1 | 2.57% [at 42.5 µM]
17 | CCCCCCOc1ccc(N)cc1 | -2.73%
18 | COC(=O)c1ccc2cc(C(=O)OC)ccc2c1 | -2.42% [at 19 µM]
19 | CN(C)C(=O)NC1(c2ccccc2)CCN(CCC[C@]2(c3ccc(Cl)c(Cl)c3)CCCN(C(=O)c3ccccc3)C2)CC1 | -0.059% [at 19 µM]
20 | CCCCN1C[C@H](O)[C@@H](O)[C@H](O)[C@H]1CO | -0.308% [at 42.5 µM]
21 | CC(C)NCC(O)COc1ccc(CCOCC2CC2)cc1 (configuration not stated) | -0.689% [at 42.5 µM]
22 | c1ccc(CN(CC2=NCCN2)c2ccccc2)cc1 | 1.83% [at 42.5 µM]
23 | Nc1cccc(S(=O)(=O)O)c1 | -0.739%
24 | CCC(=O)c1ccc2c(c1)N(CCCN(C)C)c1ccccc1S2 | -1.28% [at 42.5 µM]
25 | Cc1cccc(C)c1NC(=O)CN1CCCCCC1 | -0.675% [at 42.5 µM]
26 | C=CCc1cc(OC)c(O)c(C(=O)NCCO)c1 | -1.98% [at 42.5 µM]

test system: not listed separately; assay: Caspase-3/7 induction in HepG2 cells by small molecules, qHTS cell viability counter screen (AID 1346981); details: CellTiter-Fluor fluorescence, 17 h; series mostly up to 92.4 µM; activity change, negative = cytotoxicity: at the top concentration; also: nearly all actives have a fitted effect of over 30% in size
How it was run: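 Multiplexed with the caspase-3/7 assay: HepG2 cells, 16 hr compound treatment, CellTiter-Fluor viability detection by fluorescence.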

Row | Structure (SMILES) | activity change, negative = cytotoxicity
27 | CNCCC(Oc1ccccc1OC)c1ccccc1 (configuration not stated) | -4.61% [at 42.5 µM]
28 | Cc1c[nH]c(=S)[nH]c1=O | 5.81%
29 | C=C(C)C(=O)OCCOP(=O)(O)O | 3.3%
30 | CCOc1ccccc1N | -1.05%
31 | CCCCCCCCCCCCOCCOS(=O)(=O)O | -4.66%
32 | O=C(Cl)c1cccc([N+](=O)[O-])c1 | 4.76%
33 | C=O | -0.85%
34 | O=C(O)[C@@H]1CSCN1 | 1.08% [at 42.5 µM]
35 | ClC(Cl)Cl | -1.3%
36 | CCN(CC)CCOc1ccc(Cc2ccccc2)cc1 | -2.35% [at 42.5 µM]
37 | CCOc1ccc(NS(=O)(=O)c2ccc(N)cc2)nn1 | 4.34% [at 42.5 µM]
38 | Cc1ccsc1C(=CCCN1CCC[C@@H](C(=O)O)C1)c1sccc1C | 9.24% [at 42.5 µM]
39 | CC(C)C[C@H](NC(=O)OCC1c2ccccc2-c2ccccc21)C(=O)O | 3.88%
40 | CCCCCCOc1ccc(N)cc1 | -3.44%
41 | COC(=O)c1ccc2cc(C(=O)OC)ccc2c1 | -0.603% [at 19 µM]
42 | CCN(CC)C(=O)N(CC)CC | 3.48%
43 | CCOC(=O)C(Br)c1ccccc1 (configuration not stated) | -0.149%
44 | Cc1ccc(C(C)C)cc1O | -1.84%
45 | CCCCN1C[C@H](O)[C@@H](O)[C@H](O)[C@H]1CO | -1.85% [at 42.5 µM]
46 | CC(C)NCC(O)COc1ccc(CCOCC2CC2)cc1 (configuration not stated) | -1.27% [at 42.5 µM]
47 | c1ccc(CN(CC2=NCCN2)c2ccccc2)cc1 | -3.04% [at 42.5 µM]
48 | Nc1cccc(S(=O)(=O)O)c1 | 1.11%
49 | OCCN1CCN(CCO)CC1 | 1.48%
50 | CN1CCC[C@@H]1Cc1c[nH]c2ccc(CCS(=O)(=O)c3ccccc3)cc12 | 0.143% [at 42.5 µM]
51 | Cc1cccc(C)c1NC(=O)CN1CCCCCC1 | 0.333% [at 42.5 µM]
52 | CC(C)=CCC[C@](C)(O)[C@@H]1CC=C(C)CC1 | 0.0295%
53 | C=CCc1cc(OC)c(O)c(C(=O)NCCO)c1 | 1.5% [at 42.5 µM]
54 | CC(C)OC(C)C | -5.9%
55 | CCCCCCCOC(=O)CCC | 3.32%

biological target: Nuclear receptor subfamily 1 group I member 2 (Homo sapiens) (UniProt O75469); assay: Human pregnane X receptor (PXR) small molecule agonists, qHTS assay (AID 1346982); details: PXR-Luc HepG2, CYP3A4 luciferase reporter, 24 h; series mostly up to 92.4 µM; activation: at the top concentration; also: nearly all actives have a fitted effect of over 35% in size; also: potency is read from the fitted curve at half-maximal effect
How it was run: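 We seeded PXR-Luc HepG2 cells in assay medium containing 5% charcoal-stripped FBS, added compounds 5 hr later, incubated 24 hr, and read luminescence with ONE-Glo reagent.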

Chain of Nuclear receptor subfamily 1 group I member 2 (Homo sapiens) (O75469 whole entry, looked up): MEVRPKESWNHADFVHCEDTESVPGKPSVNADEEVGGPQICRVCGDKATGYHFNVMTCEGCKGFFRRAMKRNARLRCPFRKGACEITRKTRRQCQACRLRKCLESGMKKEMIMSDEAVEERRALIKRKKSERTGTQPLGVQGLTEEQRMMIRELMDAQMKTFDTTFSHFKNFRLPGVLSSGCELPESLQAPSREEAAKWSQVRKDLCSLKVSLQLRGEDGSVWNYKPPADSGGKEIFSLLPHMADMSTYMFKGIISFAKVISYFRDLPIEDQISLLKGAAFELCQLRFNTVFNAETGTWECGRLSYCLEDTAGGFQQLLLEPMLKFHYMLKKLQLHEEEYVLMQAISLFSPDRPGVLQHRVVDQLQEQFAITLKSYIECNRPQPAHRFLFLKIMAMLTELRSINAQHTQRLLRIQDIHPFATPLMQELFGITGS

Row | Structure (SMILES) | activation | Potency
56 | O=C1Nc2ccc([N+](=O)[O-])cc2C1=O | 4.72% | 
57 | C1CSCCS1 |  | 27.1 µM (active)
58 | Cc1c[nH]c(=S)[nH]c1=O | -0.615% | 
59 | C=C(C)C(=O)OCCOP(=O)(O)O | 5.13% | 
60 | O=C1N(c2ccccc2)c2ccccc2C1(Cc1ccncc1)Cc1ccncc1 | -2.35% [at 42.5 µM] | 
61 | CCOc1ccccc1N | 19.5% | 
62 | O=C(Cl)c1cccc([N+](=O)[O-])c1 | 9.65% | 
63 | O=C(O)CN(CCN(CC(=O)O)CC(=O)O)CCN(CC(=O)O)CC(=O)O | 8.36% [at 19 µM] | 
64 | O=C(O)[C@@H]1CSCN1 | -7.91% [at 42.5 µM] | 
65 | CCN(CC)CCOc1ccc(Cc2ccccc2)cc1 |  | 23.7 µM (active)
66 | Cc1cc2c(s1)Nc1ccccc1N=C2N1CCN(C)CC1 | 11.5% [at 42.5 µM] | 
67 | CCOC(=O)COc1ccc2c(c1)CC(NCC(O)c1cccc(Cl)c1)CC2 (configuration not stated) | -6.81% | 
68 | CCOc1ccc(NS(=O)(=O)c2ccc(N)cc2)nn1 | -5.99% [at 42.5 µM] | 
69 | Cc1ccsc1C(=CCCN1CCC[C@@H](C(=O)O)C1)c1sccc1C | 6.1% [at 42.5 µM] | 
70 | CCc1cc2cc(OC)c(OC)cc2c(Cc2ccccc2)n1 |  | 13.3 µM (active)
71 | CCCCCCOc1ccc(N)cc1 |  | 48.6 µM (active)

Row | Structure (SMILES) | activation | Potency
72 | COC(=O)c1ccc2cc(C(=O)OC)ccc2c1 | 19.9% [at 19 µM] | 
73 | CCN(CC)C(=O)N(CC)CC | 3.12% | 
74 | CCOC(=O)C(Br)c1ccccc1 (configuration not stated) | 14.7% | 
75 | Cc1ccc(C(C)C)cc1O | 13.1% | 
76 | CN(C)C(=O)NC1(c2ccccc2)CCN(CCC[C@]2(c3ccc(Cl)c(Cl)c3)CCCN(C(=O)c3ccccc3)C2)CC1 | -0.297% [at 19 µM] | 
77 | CCCCN1C[C@H](O)[C@@H](O)[C@H](O)[C@H]1CO | -4.22% [at 42.5 µM] | 
78 | c1ccc(CN(CC2=NCCN2)c2ccccc2)cc1 | 13.3% [at 42.5 µM] | 
79 | Nc1cccc(S(=O)(=O)O)c1 | -0.672% | 
80 | CN1CCN(C2=Nc3ccccc3Oc3ccc(Cl)cc32)CC1 |  | 23.7 µM (active)
81 | OCCN1CCN(CCO)CC1 | 6.05% | 
82 | CCC(=O)c1ccc2c(c1)N(CCCN(C)C)c1ccccc1S2 | 6.65% [at 42.5 µM] | 
83 | Cc1cccc(C)c1NC(=O)CN1CCCCCC1 |  | 11.9 µM (active)
84 | CC(C)=CCC[C@](C)(O)[C@@H]1CC=C(C)CC1 | 18.5% | 
85 | C=CCc1cc(OC)c(O)c(C(=O)NCCO)c1 | 14.3% [at 42.5 µM] | 
86 | CC(C)OC(C)C | -5.18% | 
87 | CCCCCCCOC(=O)CCC | 8.57% | 
